The text below walks through data of article PMC7862700, “An all-to-all approach to the identification of sequence-specific readers for epigenetic DNA modifications on cytosine”.

Holding throughout (experiment): DAPPL (digital affinity profiling via proximity ligation, sequencing); 10 mM Tris-HCl pH 7.5, 50 mM NaCl, 1 mM DTT, 4% glycerol, room temperature, 30 min; GST-TFs on glutathione beads, 16-mer random dsDNA library, 0.1% formaldehyde crosslink after washing; high values mean tight binding
Holding throughout (conditions): protein: recombinant; tags: N-terminal GST; dsDNA, one strand shown

Experiment [1] deals with T1, ERF (Homo sapiens, UniProt P50548 1-548).
T1 sequence: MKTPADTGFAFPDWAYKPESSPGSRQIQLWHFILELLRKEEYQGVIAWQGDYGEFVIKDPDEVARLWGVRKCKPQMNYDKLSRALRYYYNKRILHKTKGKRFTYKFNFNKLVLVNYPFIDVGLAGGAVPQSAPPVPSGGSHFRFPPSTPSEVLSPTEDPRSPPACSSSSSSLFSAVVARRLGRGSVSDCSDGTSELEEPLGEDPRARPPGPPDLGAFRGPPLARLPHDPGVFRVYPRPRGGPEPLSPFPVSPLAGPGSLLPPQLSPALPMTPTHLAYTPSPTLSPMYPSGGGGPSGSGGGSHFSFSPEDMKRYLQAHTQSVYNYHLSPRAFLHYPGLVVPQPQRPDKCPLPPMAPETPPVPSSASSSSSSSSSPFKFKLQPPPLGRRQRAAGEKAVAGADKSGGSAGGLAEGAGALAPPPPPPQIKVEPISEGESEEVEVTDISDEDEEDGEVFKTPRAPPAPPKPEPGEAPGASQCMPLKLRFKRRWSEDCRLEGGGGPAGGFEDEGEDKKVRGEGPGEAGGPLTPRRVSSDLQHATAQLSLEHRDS
The method, boiled down:
(§1)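 Binding signal is each hexamer's read frequency for a factor divided by its frequency in the tag-only sample. The factors were GST-fused human transcription factors from yeast, captured on glutathione beads, DNA-barcoded and pooled with that sample. Pools were incubated with 200 nmole of a random double-stranded 16-mer DNA library in Tris/NaCl/DTT/glycerol buffer at room temperature for 30 min, then washed, crosslinked with 0.1% formaldehyde, proximity-ligated with BsaI/T4 ligase (1 h, 37 °C), PCR-amplified and sequenced on an Illumina NextSeq500.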

In experiment [2] the target is T2, ETV3L (Homo sapiens, UniProt Q6ZN32 1-361).
T2 sequence: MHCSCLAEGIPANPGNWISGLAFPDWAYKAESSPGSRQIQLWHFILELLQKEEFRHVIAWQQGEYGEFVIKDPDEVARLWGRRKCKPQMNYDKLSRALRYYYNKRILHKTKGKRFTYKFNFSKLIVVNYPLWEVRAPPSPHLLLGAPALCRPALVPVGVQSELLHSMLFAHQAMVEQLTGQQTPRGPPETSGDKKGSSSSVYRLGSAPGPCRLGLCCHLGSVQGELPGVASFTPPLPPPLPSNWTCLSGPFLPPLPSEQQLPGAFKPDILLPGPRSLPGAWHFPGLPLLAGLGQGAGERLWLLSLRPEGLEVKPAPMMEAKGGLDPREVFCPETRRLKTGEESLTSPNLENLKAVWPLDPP
The method, boiled down: as §1

Experiment [3] concerns the target T3, ETS2 (Homo sapiens, UniProt P15036 1-469).
T3 sequence: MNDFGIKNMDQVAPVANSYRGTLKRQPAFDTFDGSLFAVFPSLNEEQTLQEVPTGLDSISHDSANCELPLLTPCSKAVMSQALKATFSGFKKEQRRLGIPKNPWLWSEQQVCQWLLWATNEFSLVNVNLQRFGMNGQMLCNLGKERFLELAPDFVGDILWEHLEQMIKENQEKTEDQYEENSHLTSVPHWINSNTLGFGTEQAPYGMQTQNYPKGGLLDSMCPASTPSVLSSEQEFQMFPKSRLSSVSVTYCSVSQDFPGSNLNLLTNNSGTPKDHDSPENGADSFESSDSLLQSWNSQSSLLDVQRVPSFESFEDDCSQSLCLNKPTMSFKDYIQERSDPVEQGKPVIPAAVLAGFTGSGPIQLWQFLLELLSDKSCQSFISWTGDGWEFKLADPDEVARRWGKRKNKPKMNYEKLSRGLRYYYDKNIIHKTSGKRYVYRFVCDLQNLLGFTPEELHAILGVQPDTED
Put shortly:
as §1

Experiment [4] has as its target T4, SPDEF (Homo sapiens, UniProt O95238 1-335).
T4 sequence: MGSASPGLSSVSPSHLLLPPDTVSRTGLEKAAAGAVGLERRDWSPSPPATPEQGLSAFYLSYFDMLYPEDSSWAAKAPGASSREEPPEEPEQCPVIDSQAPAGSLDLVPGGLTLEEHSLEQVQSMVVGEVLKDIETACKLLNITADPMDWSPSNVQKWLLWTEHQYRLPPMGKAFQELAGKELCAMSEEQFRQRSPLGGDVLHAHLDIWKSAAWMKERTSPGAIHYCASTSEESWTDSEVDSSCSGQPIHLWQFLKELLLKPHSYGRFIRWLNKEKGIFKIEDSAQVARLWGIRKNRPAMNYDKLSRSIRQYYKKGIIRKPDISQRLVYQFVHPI
Put shortly: as §1

The target in experiment [5] is T5, ETV7 (Homo sapiens, UniProt Q9Y603 1-341).
T5 sequence: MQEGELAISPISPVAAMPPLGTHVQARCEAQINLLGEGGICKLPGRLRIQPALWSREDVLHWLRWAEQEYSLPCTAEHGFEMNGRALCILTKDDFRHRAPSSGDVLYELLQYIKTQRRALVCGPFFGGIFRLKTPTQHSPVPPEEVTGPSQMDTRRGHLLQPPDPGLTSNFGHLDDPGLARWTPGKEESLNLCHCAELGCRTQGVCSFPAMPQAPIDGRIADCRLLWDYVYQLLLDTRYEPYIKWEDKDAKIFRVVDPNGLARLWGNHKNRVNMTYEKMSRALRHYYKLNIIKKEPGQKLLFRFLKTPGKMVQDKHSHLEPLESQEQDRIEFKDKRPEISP
The method, boiled down:
as §1

Experiment [6] addresses T6, ELF5 (Homo sapiens, UniProt Q9UKW6-2 1-255).
T6 sequence: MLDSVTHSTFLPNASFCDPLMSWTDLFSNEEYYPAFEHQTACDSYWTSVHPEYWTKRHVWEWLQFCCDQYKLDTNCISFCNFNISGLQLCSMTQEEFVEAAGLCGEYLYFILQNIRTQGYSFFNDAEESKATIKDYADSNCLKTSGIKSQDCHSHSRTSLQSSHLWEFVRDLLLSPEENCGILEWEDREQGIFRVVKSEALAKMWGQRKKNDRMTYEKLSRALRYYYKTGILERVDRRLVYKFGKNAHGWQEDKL
The method, boiled down:
as §1

Experiment [7] addresses T7, ETV3 (Homo sapiens, UniProt P41162-2 1-143).
T7 sequence: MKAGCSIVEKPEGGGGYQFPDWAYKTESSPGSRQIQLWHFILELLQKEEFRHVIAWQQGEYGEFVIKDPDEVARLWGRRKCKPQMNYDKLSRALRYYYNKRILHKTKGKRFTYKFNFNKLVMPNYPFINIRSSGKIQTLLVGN
Put shortly: as §1

For experiment [8], the target named is ETV6 (Homo sapiens, UniProt P41212 1-452). The method, boiled down:
as §1

Chain of ETV6 (P41212 whole entry): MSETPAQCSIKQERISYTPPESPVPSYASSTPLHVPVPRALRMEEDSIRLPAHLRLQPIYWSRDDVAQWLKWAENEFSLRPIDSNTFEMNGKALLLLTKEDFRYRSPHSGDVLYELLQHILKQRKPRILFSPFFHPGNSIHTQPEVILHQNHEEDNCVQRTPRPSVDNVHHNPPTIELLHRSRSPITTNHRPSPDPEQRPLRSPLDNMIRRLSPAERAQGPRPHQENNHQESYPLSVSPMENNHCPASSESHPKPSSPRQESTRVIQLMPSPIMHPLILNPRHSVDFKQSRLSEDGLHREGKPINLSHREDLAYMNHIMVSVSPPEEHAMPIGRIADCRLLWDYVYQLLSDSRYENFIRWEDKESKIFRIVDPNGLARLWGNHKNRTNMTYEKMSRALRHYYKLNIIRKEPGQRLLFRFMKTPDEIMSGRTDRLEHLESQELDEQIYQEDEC

In the case of AATCCG, the binding signal in experiment [1] was 1.5 fold enrichment (6-mer frequency, TF over GST control); in experiment [2], 1.6 fold enrichment (6-mer frequency, TF over GST control); in experiment [3], 1.7 fold enrichment (6-mer frequency, TF over GST control); in experiment [4] it was 2.04 fold enrichment (6-mer frequency, TF over GST control); in experiment [5], 1.51 fold enrichment (6-mer frequency, TF over GST control); in experiment [6] it was 1.74 fold enrichment (6-mer frequency, TF over GST control). The binding signal in experiment [7] was 1.66 fold enrichment (6-mer frequency, TF over GST control); in experiment [8] it was 1.49 fold enrichment (6-mer frequency, TF over GST control).
With GAAGTA, the binding signal in experiment [1] is 1.79 fold enrichment (6-mer frequency, TF over GST control); in experiment [2], 1.79 fold enrichment (6-mer frequency, TF over GST control); in experiment [3], 2.08 fold enrichment (6-mer frequency, TF over GST control); in experiment [4], 2.1 fold enrichment (6-mer frequency, TF over GST control); in experiment [5], 2.08 fold enrichment (6-mer frequency, TF over GST control); in experiment [6], 2.34 fold enrichment (6-mer frequency, TF over GST control). The binding signal was 2.11 fold enrichment (6-mer frequency, TF over GST control) in experiment [7] and 2.52 fold enrichment (6-mer frequency, TF over GST control) in experiment [8].
Regarding TGGTGT, the binding signal in experiment [1] is 1.19 fold enrichment (6-mer frequency, TF over GST control); in experiment [2], 1.25 fold enrichment (6-mer frequency, TF over GST control); in experiment [3] it was 1.32 fold enrichment (6-mer frequency, TF over GST control); in experiment [4], 1.23 fold enrichment (6-mer frequency, TF over GST control); in experiment [5], 1.08 fold enrichment (6-mer frequency, TF over GST control); in experiment [6] it was 1.14 fold enrichment (6-mer frequency, TF over GST control). The binding signal was 1.25 fold enrichment (6-mer frequency, TF over GST control) in experiment [7] and 1.31 fold enrichment (6-mer frequency, TF over GST control) in experiment [8].
In the case of CACTAT, the binding signal in experiment [1] was 1.2 fold enrichment (6-mer frequency, TF over GST control); in experiment [2], 1.18 fold enrichment (6-mer frequency, TF over GST control); in experiment [3], 1.25 fold enrichment (6-mer frequency, TF over GST control); in experiment [4], 1.18 fold enrichment (6-mer frequency, TF over GST control); in experiment [5], 1.29 fold enrichment (6-mer frequency, TF over GST control); in experiment [6] it was 1.15 fold enrichment (6-mer frequency, TF over GST control). Further, the binding signal is 1.2 fold enrichment (6-mer frequency, TF over GST control) in experiment [7] and 1.14 fold enrichment (6-mer frequency, TF over GST control) in experiment [8].
For the sequence TGCCCG, the binding signal in experiment [1] was 1.13 fold enrichment (6-mer frequency, TF over GST control); in experiment [2] it was 1.16 fold enrichment (6-mer frequency, TF over GST control); in experiment [3] it was 1.26 fold enrichment (6-mer frequency, TF over GST control); in experiment [4], 1.28 fold enrichment (6-mer frequency, TF over GST control); in experiment [5], 1.34 fold enrichment (6-mer frequency, TF over GST control); in experiment [6] it was 1.19 fold enrichment (6-mer frequency, TF over GST control). The binding signal in experiment [7] is 1.24 fold enrichment (6-mer frequency, TF over GST control); in experiment [8], 1.19 fold enrichment (6-mer frequency, TF over GST control).
Turning to AGTACA, the binding signal in experiment [1] is 1.06 fold enrichment (6-mer frequency, TF over GST control); in experiment [2] it was 1.09 fold enrichment (6-mer frequency, TF over GST control); in experiment [3] it was 1.16 fold enrichment (6-mer frequency, TF over GST control); in experiment [4] it was 1.31 fold enrichment (6-mer frequency, TF over GST control); in experiment [5] it was 1.21 fold enrichment (6-mer frequency, TF over GST control); in experiment [6], 1.17 fold enrichment (6-mer frequency, TF over GST control). For the same sequence, the binding signal is 1.2 fold enrichment (6-mer frequency, TF over GST control) in experiment [7] and 1.24 fold enrichment (6-mer frequency, TF over GST control) in experiment [8].
